Pol kappa inh-1: qHTS for Inhibitors of Polymerase Kappa. DNA polymerase kappa (Homo sapiens), Q9UBT6. purified Pol kappa, fluorescent DNA synthesis assay, 10 min. Potency, µM (top dose mostly 107 µM), actives largely listed as inhibitors. hit rate 0.53% among 400,000. AID 588579, 2011
Target sequence (Q9UBT6 whole entry, looked up): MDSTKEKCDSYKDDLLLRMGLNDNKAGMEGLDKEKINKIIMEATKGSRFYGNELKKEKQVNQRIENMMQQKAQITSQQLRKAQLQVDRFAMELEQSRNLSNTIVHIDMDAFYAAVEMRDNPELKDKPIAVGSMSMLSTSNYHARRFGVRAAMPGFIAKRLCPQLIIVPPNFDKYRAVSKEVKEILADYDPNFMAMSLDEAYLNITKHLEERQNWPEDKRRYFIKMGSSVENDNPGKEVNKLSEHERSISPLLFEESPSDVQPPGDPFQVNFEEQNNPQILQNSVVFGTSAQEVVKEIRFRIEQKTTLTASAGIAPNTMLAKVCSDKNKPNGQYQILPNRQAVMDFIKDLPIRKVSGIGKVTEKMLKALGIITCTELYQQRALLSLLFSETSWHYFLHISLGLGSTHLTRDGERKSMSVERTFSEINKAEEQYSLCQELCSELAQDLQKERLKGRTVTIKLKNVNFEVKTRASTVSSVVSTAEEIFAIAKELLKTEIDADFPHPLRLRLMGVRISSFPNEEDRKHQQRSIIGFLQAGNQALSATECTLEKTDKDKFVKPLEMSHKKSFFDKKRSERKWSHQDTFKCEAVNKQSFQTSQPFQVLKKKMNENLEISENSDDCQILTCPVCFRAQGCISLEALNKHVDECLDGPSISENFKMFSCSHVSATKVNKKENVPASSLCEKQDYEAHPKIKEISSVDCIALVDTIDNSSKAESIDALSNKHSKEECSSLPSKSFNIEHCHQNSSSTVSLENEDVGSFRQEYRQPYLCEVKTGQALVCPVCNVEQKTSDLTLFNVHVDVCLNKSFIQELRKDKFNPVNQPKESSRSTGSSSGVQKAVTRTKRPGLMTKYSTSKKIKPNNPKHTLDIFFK
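Activity was followed as the change in fluorescence between reads at 0 and 10 min after starting the reaction with 50 nM substrate. Beforehand, 10 nM polymerase had been preincubated with compound for 15 min at room temperature.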
POLB inh: qHTS Assay for Inhibitors of DNA Polymerase Beta | hit rate 1.3% among 340,000 | Potency, µM (titrated, usually from 114 µM), actives largely listed as inhibitors | Pol beta primer extension/strand displacement, fluorescence kinetic | P06746
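Homogeneous kinetic assay of primer extension and strand displacement by 10 nM Pol beta, preincubated 15 min at room temperature with compound before 50 nM substrate (final) was added. Read at 0 and 10 min; four-parameter Hill fit.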
POLI inh: qHTS for Inhibitors of Polymerase Iota. hit rate 1% among 390,000. Potency, µM (doses to about 115 µM), most hits filed as inhibitors. Pol iota fluorescent replication assay, 10 min
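Pol iota at 10 nM preincubated 15 min with compounds at room temperature; reaction started with fluorescent substrate, 50 nM final. Fluorescence read kinetically at 0 and 10 min; buffer-only wells as negative control.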
WRN helicase inh-1: qHTS for Inhibitors of WRN Helicase | Bifunctional 3'-5' exonuclease/ATP-dependent helicase WRN (Homo sapiens), Q14191 | WRN helicase unwinding, fluorescent forked duplex, kinetic | Potency, µM (series often up to 114 µM), actives largely listed as inhibitors | hit rate 0.46% among 360,000 | AID 651768, 2012; also: nearly all actives have a fitted effect of over 55% in size
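Kinetic fluorescence helicase assay: unwinding of a quenched forked DNA duplex (100 nM final) with 2 mM ATP final raises red fluorescence (525/598 nm). Compounds sat 15 min at room temperature with 20 nM WRN beforehand.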
Pol eta inh-1: qHTS for Inhibitors of Polymerase Eta; Potency, µM (top dose mostly 114 µM), most hits filed as inhibitors; hit rate 1.2% among 390,000; DNA polymerase eta (Homo sapiens), Q9Y253; AID 588591, 2011; recombinant Pol eta, fluorescent DNA replication assay
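Pol eta at 10 nM preincubated with compounds 15 min at room temperature; reaction started with fluorescent substrate (50 nM final) and read kinetically at 0 and 10 min.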
PGK validate: qHTS for inhibitors of Phosphogylcerate Kinase: Hit Validation Screen. Potency, µM (titrated, usually from 57.5 µM), most hits filed as inhibitors. AID 686980, 2013. TbPGK coupled GAPDH assay, Kinase-Glo luminescence. hit rate 79% among 500. shares compounds with Pol kappa inh-1; also: nearly all actives have a fitted effect of over 65% in size
POLI cherry-pick: qHTS for Inhibitors of Polymerase Iota: Confirmatory Assay for Cherry-picked Compounds; Potency, µM, most hits filed as inhibitors; hit rate 77% among 1,500; Pol iota primer extension, TAMRA/BHQ fluorescence; shares compounds with Pol kappa inh-1
Pol kappa inh-2: qHTS for Inhibitors of Polymerase Kappa: Confirmatory Assay for Cherry-picked Compounds. Potency, µM, actives largely listed as inhibitors. purified Pol-kappa, fluorescent strand-displacement substrate. hit rate 76% among 920. shares compounds with Pol eta inh-1
Pol eta inh-2: qHTS for Inhibitors of Polymerase Eta: Confirmatory Assay for Cherry-picked Compounds | shares compounds with Pol eta inh-1 | Pol eta primer extension, TAMRA/BHQ fluorescence, 10 min | Potency, µM, actives largely listed as inhibitors | hit rate 64% among 2,600
WRN helicase inh-2: qHTS for Inhibitors of WRN Helicase: Confirmatory Assay for Cherry-picked Compounds; hit rate 63% among 610; Potency, µM (doses to about 57.1 µM), hits mostly inhibitors; WRN helicase DNA unwinding, fluorescence kinetic; shares compounds with WRN helicase inh-1; also: nearly all actives have a fitted effect of over 65% in size
TO displacement: qHTS for Inhibitors of WRN Helicase: Thiazole Orange DNA Binding Counterscreen | shares compounds with WRN helicase inh-1 | hit rate 10% among 610 | thiazole orange DNA binding displacement, fluorescence | Potency, µM (titrated, usually from 57.1 µM), hits mostly inhibitors;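 also: drop in dye fluorescence marks compound binding to DNA; nearly all actives have a fitted effect of over 60% in size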
BLM counter: qHTS for Inhibitors of WRN Helicase: BLM Helicase Counterscreen for WRN Inhibitors; shares compounds with WRN helicase inh-1; Recombinant BLM helicase DNA unwinding, red fluorescence; Potency, µM (highest dose often 57.1 µM), hits mostly inhibitors; hit rate 60% among 610; AID 720503, 2013; also: nearly all actives have a fitted effect of over 60% in size
Each line names hits and unclear results; the compound was inactive in the other large screens (follow-up assays come after a bar, where shown). Rows were chosen to be rich in hits. Some 2.3% of all compounds tested hit in one or more screens of this group. Calls follow the shape of the dose curve; as a rule, active = well fitted curve in the direction sought with a large enough effect; inconclusive = small, poorly fitted or top-dose-only effect, or another doubt; inactive = no such curve, though single readings can be large; an effect the other way counts as inactive or inconclusive.

Cc1ccc(C2c3[nH]c4ccccc4c3CCN2C(=O)Nc2ccc(C)c(C)c2)cc1 (centres undefined)	none (no result: WRN helicase inh-1)
Cc1ccc(-c2nc3c(c(SCC(=O)Nc4cccc(C(=O)O)c4)n2)Cc2cccc(C)c2O3)cc1	Pol kappa inh-1 inconclusive, POLB inh 1.78µM, POLI inh inconclusive (no result: WRN helicase inh-1, Pol eta inh-1) | POLI cherry-pick 8.44 | Pol kappa inh-2 3.77 | Pol eta inh-2 84.9 | WRN helicase inh-2 2.15µM | TO displacement 2.71µM | BLM counter 0.857µM
COC(=O)c1ccccc1NC(=O)CCS(=O)(=O)c1ccc(Br)cc1	Pol kappa inh-1 20µM, POLB inh 2.51µM, WRN helicase inh-1 25.1µM, Pol eta inh-1 3.55µM | PGK validate inconclusive | POLI cherry-pick 21.2 | Pol kappa inh-2 15 | Pol eta inh-2 26.9 | WRN helicase inh-2 9.61µM | TO displacement inactive | BLM counter 2.41µM
O=C(O)c1ccc(-n2cccc2/C=C2\SC(=O)N(Cc3cccc(Cl)c3)C2=O)cc1	none (no result: Pol kappa inh-1, POLB inh, POLI inh, WRN helicase inh-1, Pol eta inh-1) | POLI cherry-pick inconclusive | Pol eta inh-2 30.1 | WRN helicase inh-2 19.2µM | TO displacement inactive | BLM counter 13.6µM
CCOC(=O)c1sc2ncn(C(C)C(=O)OCC)c(=O)c2c1C (centres undefined)	none
NC(C(=O)NC1C(=O)N2C(C(=O)O)=C(Cl)CSC12)c1ccccc1 (centres undefined)	none (no result: POLB inh, POLI inh, WRN helicase inh-1, Pol eta inh-1)
Cc1ccc(C)c(NC(=O)CN(C)C(=O)c2cccc(-n3cccc3)c2)c1	Pol kappa inh-1 39.8µM, POLI inh 8.91µM, WRN helicase inh-1 50.1µM, Pol eta inh-1 5.01µM (no result: POLB inh) | POLI cherry-pick 16.8 | Pol eta inh-2 26.9 | WRN helicase inh-2 21.5µM | TO displacement inactive | BLM counter 10.8µM
CCc1ccc(N=C2NC(=O)/C(=C/c3cc(Br)c(OCC(=O)O)c(OC)c3)S2)cc1	Pol kappa inh-1 inconclusive, POLB inh 15.8µM, POLI inh 39.8µM, WRN helicase inh-1 inconclusive, Pol eta inh-1 35.5µM | POLI cherry-pick 67 | Pol kappa inh-2 47.4 | Pol eta inh-2 84.9 | WRN helicase inh-2 21.5µM | TO displacement inactive | BLM counter 24.1µM
CC(=O)c1cccc(N(C(=O)Cn2nnc3ccccc32)C(C(=O)NCc2ccccc2)c2ccc(F)cc2)c1 (centres undefined)	none (no result: WRN helicase inh-1)
COc1cc(/C=C2\CC/C(=C\c3cc(OC)c(O)c(OC)c3)C2=O)cc(OC)c1O	Pol kappa inh-1 10µM, POLB inh 4.47µM, POLI inh 2.82µM, WRN helicase inh-1 11.2µM, Pol eta inh-1 1.78µM | POLI cherry-pick 26.7 | Pol eta inh-2 9.53 | WRN helicase inh-2 3.41µM | TO displacement 6.07µM | BLM counter 5.41µM
Cc1cc(=O)c2c(o1)C(=O)c1occc1C2=O	Pol kappa inh-1 31.6µM, POLI inh 6.31µM, WRN helicase inh-1 25.1µM, Pol eta inh-1 10µM (no result: POLB inh) | POLI cherry-pick 47.4 | Pol kappa inh-2 42.3 | Pol eta inh-2 30.1 | WRN helicase inh-2 24.1µM | TO displacement inactive | BLM counter inconclusive
O=C(Nc1ccc(-c2nc3cc(NC(=O)c4cccs4)ccc3o2)cc1)c1cccs1	none
O=C1Nc2ccccc2/C1=N\N=C\c1ccc(O)c(O)c1	Pol kappa inh-1 5.62µM, POLB inh 4.47µM, POLI inh 2.24µM, WRN helicase inh-1 31.6µM, Pol eta inh-1 3.16µM | POLI cherry-pick inconclusive | Pol eta inh-2 16.9 | WRN helicase inh-2 6.81µM | TO displacement inconclusive | BLM counter 6.81µM
CCCN1CNc2c(c(=O)[nH]c(=S)n2CCc2ccccc2C)C1	none (no result: POLB inh, WRN helicase inh-1, Pol eta inh-1)
O=[N+]([O-])c1ccc(/C=C/c2ccnc3ccccc23)c([N+](=O)[O-])c1	none (no result: POLB inh, WRN helicase inh-1, Pol eta inh-1)
O=C(O)c1ccc(-n2cccc2/C=C2\SC(=O)N(Cc3ccc(Cl)cc3)C2=O)cc1	none (no result: Pol kappa inh-1, POLB inh, POLI inh, WRN helicase inh-1, Pol eta inh-1) | POLI cherry-pick 42.3 | Pol eta inh-2 15.1 | WRN helicase inh-2 9.61µM | TO displacement inactive | BLM counter 8.57µM
O=c1[nH]c(=S)c2[nH]cnc2[nH]1	none (no result: POLB inh, WRN helicase inh-1, Pol eta inh-1)
CC(C)c1ccc(N2C(=O)/C(=C/N(C)C)SC2=S)cc1	Pol kappa inh-1 inconclusive, POLB inh inconclusive, POLI inh 7.94µM, WRN helicase inh-1 20µM, Pol eta inh-1 inconclusive | POLI cherry-pick 4.23 | Pol kappa inh-2 29.9 | Pol eta inh-2 3.01 | WRN helicase inh-2 12.1µM | TO displacement inactive | BLM counter 13.6µM
CC[C@H](C)[C@H](NC(=O)[C@H](C)NC(=O)[C@H](Cc1cnc[nH]1)NC(=O)[C@@H]1CCCN1C(=O)CNC(=O)[C@H](CC(C)C)NC(=O)[C@H](CC(C)C)NC(=O)[C@H](Cc1ccc(O)cc1)NC(=O)CNC(=O)[C@H](C)NC(=O)[C@H](CO)NC(=O)[C@H](CC(N)=O)NC(=O)[C@H](CC(C)C)NC(=O)[C@@H](NC(=O)[C@H](Cc1c[nH]c2ccccc12)NC(=O)CN)[C@@H](C)O)C(=O)N[C@@H](CC(=O)O)C(=O)N[C@@H](CC(N)=O)C(=O)N[C@@H](Cc1cnc[nH]1)C(=O)N[C@@H](CCCNC(=N)N)C(=O)N[C@@H](CO)C(=O)N[C@@H](Cc1ccccc1)C(=O)N[C@@H](CO)C(=O)N[C@@H](CC(=O)O)C(=O)N[C@@H](CCCCN)C(=O)N[C@@H](Cc1cnc[nH]1)C(=O)NCC(=O)N[C@@H](CC(C)C)C(=O)N[C@H](C(N)=O)[C@@H](C)O	none (no result: POLB inh, POLI inh, WRN helicase inh-1, Pol eta inh-1)
CC1CCCC(NC(=O)COC(=O)c2ccc([N+](=O)[O-])o2)C1C (centres undefined)	POLI inh inconclusive (no result: POLB inh)
Cc1cccc(-n2c(C)nnc2SCC(=O)NC(C)c2ccco2)c1 (centres undefined)	POLI inh inconclusive (no result: POLB inh, WRN helicase inh-1, Pol eta inh-1)
CC1=NOC(=O)/C1=C\c1ccc(-c2ccc(Cl)cc2Cl)o1	POLB inh 39.8µM, POLI inh 25.1µM, WRN helicase inh-1 inconclusive, Pol eta inh-1 14.1µM | POLI cherry-pick inconclusive | Pol eta inh-2 inconclusive | WRN helicase inh-2 24.1µM | TO displacement inconclusive | BLM counter 21.5µM
Oc1ccc(/C=N/N=C/c2ccc(O)c(O)c2)cc1O	Pol kappa inh-1 0.891µM, POLB inh 0.447µM, POLI inh 1.26µM, WRN helicase inh-1 0.752µM, Pol eta inh-1 0.708µM | PGK validate 1.3µM | POLI cherry-pick 6.7 | Pol kappa inh-2 4.74 | Pol eta inh-2 4.26 | WRN helicase inh-2 0.607µM | TO displacement inactive | BLM counter 1.08µM
